Measured values as given in PubChem BioAssay (NCI).
Values joined by “and” are separate entries in the source; they are usually repeats but may differ in a detail not shown here. Equal entries are not always repeated. Compounds without any hit were thinned out: in the full panel of roughly 83,000, 20% have a hit.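 Treatment: one concentration, 48 hours, 96-well format. Scoring: percent growth, with anything below 10 considered active.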 Values without a mark were called inactive. Active and inactive are the calls of the source.

Test system: MDA-MB-468 breast
Assay: NCI-60 one-dose screen, 48 h (100 = growth as untreated, 0 = no growth, -100 = all killed)
Details: 10 µM unless noted

Compared with CCCCSc1nnc(-c2ccc(-c3ccc(Cl)cc3)nc2C)o1, O=c1[nH]nc(-c2ccc(Cl)cc2)cc1Cc1cccc([N+](=O)[O-])c1 is lower in growth: 107% for the first, 102% for the second.

Compared with COc1ccc(CCN2C(=O)CSC2=S)cc1, O=C(O)C(c1ccccc1)N1C(=O)CSC1=S (stereo unspecified) is higher in growth: 12.9% for the first, 101% for the second.

First: O=C1Nc2ccccc2/C1=C/C(=O)c1ccc(N2CCOCC2)cc1
Second: O=C(CN1CCN(c2cc(=O)[nH]c3ccc(F)cc23)CC1)Nc1ccc(Cl)cc1
The growth of the first is higher: 85% for the first, 58.2% for the second.

Going from CNS(=O)(=O)c1ccc(Cl)c(Cl)c1 to NC(=S)NS(=O)(=O)c1ccc(N)cc1, the growth falls from 101% to 96.5%.

Going from Cc1cc2c3ccc(C)[n+](C)c3ccc2n1C to Cc1ccc2c(c1)C(=O)c1c-2c(OCCCN(C)C)nc2ccccc12, the growth rises from 19.1% to 28.9%.

Going from CC(C)(C)[Si](C)(C)OC1[C@@H](O[Si](C)(C)C(C)(C)C)[C@@H](CNC(=O)NC(=O)NC(=O)CI)O[C@H]1n1cnc2c(NC(=O)Nc3ccccc3)ncnc21 (stereo partly specified) to COc1cc(-c2nc3ccc(-c4nnc(SCC(=O)Nc5ccc(C(C)=O)cc5)o4)cc3[nH]2)cc(OC)c1OC, the growth rises from 75.5% to 101%.

Going from CCC(CC)(N(CC(=O)O)CC(=O)O)C(CC)(CC)N(CC(=O)O)CC(=O)O to O=C(c1ccccc1)N(CCCCl)C(=O)N(CCCCl)C(=O)c1ccccc1, the growth falls from 127% to 94.2%.

Going from O=C(Nc1ccncc1)C(=O)c1cn(S(=O)(=O)c2cccc3ccccc23)c2ccccc12 to O=C(CSc1nc2ccccc2c(=O)n1-c1ccc(S(=O)(=O)Nc2ccc(Cl)nn2)cc1)Nc1ccc(S(=O)(=O)Nc2ccc(Cl)nn2)cc1, the growth rises from 19.5% to 94.9%.

Going from COc1ccc(N2C(=O)C(Oc3ccccc3)C2c2ccc(C)cc2)cc1 (stereo unspecified) to C[C@]12CC[C@@H]3c4ccc(OS(=O)(=O)O)cc4CC[C@H]3[C@@H]1CC[C@@H]2NS(=O)(=O)c1ccc(-c2ccccc2)cc1, the growth falls from 122% to 76.8%.

First: O=C(Nc1cccc2c1C(=O)c1cccc(Nc3cccc4c3C(=O)c3cccc(NC(=O)c5ccccc5)c3C4=O)c1C2=O)c1ccccc1
Second: CC(C)c1c(C(=O)c2ccccc2)c(-c2ccccc2)c(-c2ccc(F)cc2)n1CC[C@@H](O)C[C@@H](O)CC(=O)O
The growth of the first is higher: 126% for the first, 39.2% for the second.

Going from CNC(=S)NC(C)(C)C to COc1ccc(/C=C\c2cc(OC)c(OC)c(OC)c2)c(NS(=O)(=O)c2ccc(C(C)(C)C)cc2)c1O, the growth falls from 111% to 38.9%.

Going from Cc1ccc(-c2nn(CC(=O)N3CCOCC3)c(N)c2C#N)cc1 to Nc1ncnc2c1c(-c1cccc(Cl)c1)nn2CC(=O)N1CCOCC1, the growth falls from 104% to 98.6%.

Going from c1ccc2c(c1)Oc1ccccc1C2C1c2ccccc2Oc2ccccc21 to Cc1ccc(NC(=O)c2[nH]c(SCCN(C)C)nc2-c2ccc(F)cc2)cc1C#Cc1cnc2cccnn12, the growth falls from 107% to 83.1%.

Compared with Cn1cc(-c2cc(N)n3nc(-c4cn(C)c5ccc(Cl)cc45)cc3n2)c2cc(Cl)ccc21, CNC(=O)c1cc(Oc2ccc3nc(NC(=O)c4cc(C(F)(F)F)cc(C(F)(F)F)c4)sc3c2)ccn1 is lower in growth: 96.3% for the first, 23% for the second.

Going from CC[C@]12C=CCN3CC[C@@]4(c5cc(NC(=O)CCC(=O)O[C@H]6CC[C@H]7[C@@H]8CCC9=CC(=O)CC[C@@H]9[C@H]8CC[C@]67C)c(OC)cc5N(C)[C@H]4[C@@](O)(C(=O)OC)[C@@H]1OC(C)=O)[C@@H]32 to CCN(CC)CCN1CNC(=S)NC1, the growth rises from 51.9% to 99.7%.

CC(=O)NCCN showed a growth of 105%.

With O=C1CC(c2ccc3c(c2)OCO3)Nc2cc3c(cc21)OCO3 (stereo unspecified) the growth was -11.3% (active).
In the case of COc1cc(CNC(=O)/C=C/C=C/c2ccc3c(c2)OCO3)ccc1OCc1cn(-c2ccc(Cl)c(Cl)c2)nn1, the growth is reported as -68.1% (active).
With CC(=O)Nc1cc(S(=O)(=O)O)cc2cc(S(=O)(=O)O)c(N=Nc3ccccc3)c(O)c12 the growth was 93.5% and 101%.
In the case of COc1ccc2c(c1)[nH]c(=O)c1c3cccnc3cn21, the growth is reported as 6.19% (active).
For O=C(NCc1ccc(Cn2c(=O)sn(-c3ccccc3)c2=O)cc1)OCc1ccc2cccc(O)c2n1, the growth was -73.3% (active).
